Results filed as inconclusive are left out. Activity calls are given as the source filed them. Rule for the calls: active = hit-call score of the fitted dose curve at least 0.9, where 1 is the maximum; inconclusive = response in the unintended direction; inactive = score below 0.9.
What follows are molecules tested on zebrafish Peroxisome Proliferator-activated Receptor alpha (PPARa), gene 563298 (assay: ATG_zfPPARa_EcoTox2: Attagene TRANS-FACTORIAL EcoTox-2 HepG2 Assay for zebrafish Peroxisome Proliferator-activated Receptor alpha (PPARa)).
Experimental: ATG_EcoTox2 is a cell-based, multiplexed assay created by modifying the existing Attagene TRANS-FACTORIAL system to include a panel of nuclear receptors from some or all the following species: human (Homo sapiens), african clawed frog (Xenopus laevis), rainbow trout (Oncorhynchus mykiss), japanese medaka (Oryzias latipes), and zebrafish (Danio rerio). The ECOTOX2-FACTORIAL format uses HepG2, a human liver cell line, with measurements taken at 24 hours after chemical dosing in a 24-well plate. ATG_zfPPARa_EcoTox2 is one of 29 assay components calculated in the ATG_EcoTox2 assay. It is designed to make measurements of mRNA induction, a form of inducible reporter, as detected with fluorescence intensity signals by Reverse transcription polymerase chain reaction (RT-PCR) and Capillary electrophoresis technology.The assay endpoint ATG_zfPPARa_EcoTox2 was analyzed in the positive analysis fitting direction relative to DMSO as the negative control and baseline of activity. Using a type of inducible reporter, measures of mRNA for gain-of-signal activity can be used to understand the reporter gene at the transcription factor-level as they relate to the gene PPARa. Furthermore, this assay endpoint can be referred to as a primary readout, because this assay has produced multiple assay endpoints where this one serves a reporter gene function. To generalize the intended target to other relatable targets, this assay endpoint is annotated to the nuclear receptor intended target family, where the subfamily is non-steroidal.
Human liver HepG2 cells are transiently transfected with multiple reporter transcription units (MRTUs) in 6-well plates using FuGene 6 reagent (Roche; 3 ml FuGene/1 mg DNA). The MRTU constructs are regulated by a cis-regulating element (promoter). Each RTU expresses a GAL4-UAS that regulates the transcription of a nearby target reporter gene sequence. A major difference between the CIS and TRANS system is that in CIS activities of endogenous TFs are measured, whereas the TRANS assay evaluates changes in activities of exogenous, chimeric NR-Gal4 proteins. […] At the end of 24 hour incubation, total RNA was isolated using TriZol reagent (Invitrogen). The isolated RNA is then reverse-transcribed using oligo(dT) primer and Mo-MLV reverse transcriptase (Invitrogen) with DNAse I (Ambion) treatment for 30 min. The one-tenth of the produced cDNA was amplified by PCR using Taq DNA polymerase (Invitrogen) and two reporter sequence-specific primers. The PCR products were fluorescently labeled by primer extension with 6-arboxyfluorescein (6-FAM) 5'-labeled reporter sequence-specific primer (2 min at 95 C, 20 s at 68 C and 10 min at 72 C) and these products were digested with 5U of HpaI (New England Biolabs) for 2h at 37 C. The fragments were purified using Qiaquick PCR columns (Qiagen), analyzed on an ABI 3130xL genetic analyzer (Applied Biosystems) with peak positions identified by using a set of X-rhodamine (ROX)-labeled MapMarker1000 molecular weight standards (BioVentures). The raw capillary electrophoresis data was processed using Attagraph software (Attagene).

Structure (SMILES) | AC50 | outcome
O=C(O)C(F)(F)C(F)(F)C(F)(F)C(F)(F)C(F)(F)C(F)(F)C(F)(F)F | 52.7 µM (active) | 
[Cl][Sn]([c]1ccccc1)([c]1ccccc1)[c]1ccccc1 |  | inactive
O=S(=O)(O)C(F)(F)C(F)(F)C(F)(F)C(F)(F)C(F)(F)C(F)(F)F |  | inactive
CCCCOCN(C(=O)CCl)c1c(CC)cccc1CC |  | inactive
O=P(Oc1ccccc1)(Oc1ccccc1)Oc1ccccc1 |  | inactive

From PubChem BioAssay AID2284350 (EPA ToxCast)
